Test results as given in PubChem BioAssay (NCATS).
Inconclusive results are not listed. Calls of active or inactive are those of the source. The call rests on the fitted dose curve; in most records, active means well fitted inhibition curve with a large enough effect; inconclusive means small, poorly fitted or top-dose-only effect; inactive means no such curve, though single readings can be large or run the other way.
Potency means the concentration at half of the fitted maximal effect.

Assay: qHTS assay to identify inhibitors of the type 1 interferon - major histocompatibility complex class I in skeletal muscle: Counter screen cell viability and HiBit confirmation (AID 1347412); further: nearly all actives have a fitted effect of over 60% in size
Conditions: iHSKM muscle cells + IFN-b, HiBiT or CellTiter-Glo, 24 h; Potency: HiBiT; Viability, at 45.9 µM (top of the series)
Text: Assay Submitter (PI): Travis B. Kinder Ph.D. & James Inglese Ph.D. Assay Development and Screening Technology Laboratory (ADST) National Center for Advancing Translational Sciences (NCATS), Rockville, MD National Institute of Health (NIH), Bethesda, Maryland Idiopathic inflammatory myopathies, collectively referred to as myositis, are a group of rare autoimmune diseases characterized by skeletal muscle inflammation, weakness, and usually accompanied by systemic pathologies of the skin, lungs, or vasculature. Current immunosuppressive therapies and glucocorticoids are often not curative and are accompanied by harsh side effects, especially in children with juvenile myositis. We initiated a drug repurposing and development program to identify more targeted, less toxic therapeutics to treat myositis. Although its cause is not known, muscle from a subset of patients have an abundance of the inflammatory type 1 interferon (IFN) and a down-stream product major histocompatibility complex class I (MHC class I), which are both thought to contribute to damage and weakness. We conducted quantitative high throughput screening on 6,576 compounds (4,679 unique) through a series of cell-based assays to identify those that inhibit the IFN-stimulated expression of MHC class I in muscle precursor cells (myoblasts). The compound identification and evaluation strategy utilized a primary screen with reporter-tagged MHC class I in genome-engineered myoblasts, ATP content counter screen for viability, HLA-ABC immunofluorescence secondary screen, and HLA-B RT-qPCR tertiary screen. The primary screen utilized CRISPR/Cas9 genome-engineering of immortalized human myoblasts, C25cl48, where a pro-luminescent reporter HiBit was fused to the C-terminus of endogenous MHC class I allele HLA-B*08:01 (HLA-B HiBit myoblasts). HiBit is an 11 amino acid fragment of NanoLuc luminescent reporter (Promega Corporation), and when complexed to the larger LgBit fragment, the reconstituted enzyme produces light in the presence of furimazine substrate (Schwinn et al., 2018). Briefly, HLA-B HiBit myoblasts were plated into 1536-well plates, treated with 4.0 ng/ml human IFN-beta and 650 inhibitory compounds identified from primary screening in a 12-point, 1:3 titration with a high final concentration of 46 uM. Compounds were pinned into duplicate plates, with one for HiBit confirmation and one for ATP content viability assay. After 24 hrs of treatment, cells were assayed by either Nano-Glo HiBiT Lytic Detection System (Promega) or CellTiter Glo (Promega), and luminescence measured by a ViewLux 1430 Ultra HTS (Perkin Elmer). References: Schwinn MK, Machleidt T, Zimmerman K, Eggers CT, Dixon AS, Hurst R, Hall MP, Encell LP, Binkowski BF, Wood K V. 2018. CRISPR-Mediated Tagging of Endogenous Proteins with a Luminescent Peptide. ACS Chem Biol 13:467-474. doi:10.1021/acschembio.7b00549
PROTOCOL TABLE (as described by Inglese et al., 2007) SEQUENCE No. (e.g., 1, 2, 3, etc.); […] (e.g., Cells, Incubation, Reagent, etc.); VALUE; DESCRIPTION 1a; Cells; 5 uL; Use a Multidrop Combi (Thermo Scientific) to seed 300 cells/well into 16 Greiner 1536 well white/solid bottom, high base, TC plates in 5 ul/well of iHSKM growth medium (GM) without dexamethasone into columns 1+2. Add metal lids with gas-exchange holes 1b; Cells; 5 uL; Use a Multidrop Combi (Thermo Scientific) to seed 300 cells/well into 16 Greiner 1536 well white/solid bottom, high base, TC plates in 5 ul/well of iHSKM GM without dexamethasone + 4 ng/ml IFN-b into columns 3 - 48. Add metal lids with gas-exchange holes 2; Incubate; 1 hr; Incubate at 37 C, 5% CO2, 95% RH 3; Compounds; 23 nl; Use Pin Tool (Wako) to transfer DMSO control, 92 uM final digitonin cytotoxic control, ruxolitinib IFN-b inhibitor control [High Concentration = 80 uM final, 16-pt, 1:2 in duplicate], and library compounds in DMSO. […]
In the case of `CCc1cc(Nc2nccc(-c3c(-c4ccc(OC)c(C(=O)Nc5c(F)cccc5F)c4)nc4ccccn34)n2)c(OC)cc1N1CCC(N2CCN(S(C)(=O)=O)CC2)CC1`, the Potency is reported as “inactive”.
In the case of `Cc1cc(Nc2nc(N[C@@H](C)c3ncc(F)cn3)ncc2Cl)n[nH]1`, the Potency is reported as 1.4 µM (active).
For `CS(=O)(=O)c1cccc(CNc2nc(Nc3ccc4c(c3)CCC(=O)N4)ncc2C(F)(F)F)c1`, the Potency was 11.1 µM (active).
